Results as given in PubChem BioAssay AID641 (Vanderbilt High Throughput Screening Facility, 2007).
Among all 58,000 compounds or so, about 3,400 (5.9%) were called active. The list comes from a sample in which actives are over-represented; it also holds similar structures and randomly drawn compounds. Unmarked numbers belong to inactive results.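 The calls were made as follows: active = luminescence count or its row- and column-corrected plate score outside the 99.7% band of the plate's sample wells, on either side; inactive = the rest.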

These molecules were tested against D(1A) dopamine receptor (Homo sapiens) (UniProt P21728) (assay: D1 CRE-luciferase signal change, two-sided – cell-based, HEK293 D1, dopamine EC30, D1 allosteric modulator project, primary screen (AID 641)). Settings: dopamine EC30 potentiation, at 10 µM, actives deviate in either direction.
Sequence of D(1A) dopamine receptor (Homo sapiens) (P21728 whole entry, looked up): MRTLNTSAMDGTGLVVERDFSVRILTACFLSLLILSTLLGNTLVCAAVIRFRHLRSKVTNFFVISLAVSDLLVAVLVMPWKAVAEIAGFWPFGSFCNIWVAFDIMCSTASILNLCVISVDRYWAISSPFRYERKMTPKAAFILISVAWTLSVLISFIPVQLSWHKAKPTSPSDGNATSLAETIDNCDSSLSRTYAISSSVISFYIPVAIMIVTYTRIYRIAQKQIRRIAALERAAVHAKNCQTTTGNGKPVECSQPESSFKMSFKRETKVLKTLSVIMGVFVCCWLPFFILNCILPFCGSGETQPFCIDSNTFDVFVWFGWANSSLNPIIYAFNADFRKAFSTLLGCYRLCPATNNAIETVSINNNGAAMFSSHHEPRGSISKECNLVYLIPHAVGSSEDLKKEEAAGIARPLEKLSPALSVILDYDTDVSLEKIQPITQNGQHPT
Work on Cc1ccc(-c2cc(C(F)(F)F)n3nc(C(=O)N4CCCC4)cc3n2)cc1 yielded a B-score of 1.18.
Work on Cc1nn2c3ccccc3nc2n(C)c1=O yielded a B-score of 0.34.
In the case of CCN1CCN(Cc2c(O)ccc3c(=O)c(-c4ccc(OC)c(OC)c4)c(C(F)(F)F)oc23)CC1, the B-score was -0.698.
For Cc1ccc(C)c2[nH]c(=O)c(CCNC(=O)CC(C)C)cc12, the B-score was -0.219.
Molecule CC1(C)CC(=O)C=C(NC2CC(C)(C)NC(C)(C)C2)C1 has a B-score of -0.998.
With CCOC(=O)Cc1c(C)nc2c(C#N)c(C)nn2c1C the B-score was -0.671.
Molecule COC(=O)c1ccc(NC(=O)CSc2nnc(Cc3cccn3C)n2-c2ccc(F)cc2)cc1 has a B-score of -0.00937.
Work on Cc1cccc(NC(=O)COc2ccc(Br)cc2C)n1 yielded a B-score of 0.787.
CN1CCN(Cc2c(O)ccc3c2oc(=O)c2ccccc23)CC1 was tested, and the B-score was -0.323.
For COc1cc(-c2nc(-c3ccncc3)no2)cc(OC)c1OC, the B-score was 0.324.
Molecule CCOc1cccc(NC(=O)CC#N)c1 has a B-score of -0.00988.
COC(=O)C1=C(C)NC2=C(C(=O)c3ccccc32)C1c1ccc(-c2ccc(C(=O)O)cc2)o1 (stereo not drawn) was tested, and the B-score was 6.14 (active).
Molecule Cc1ccccc1OCC(=O)Nc1ccc(N2CCN(C(=O)C(C)C)CC2)c(Cl)c1 has a B-score of -0.399.
O=c1c2ccccc2nc(CSc2nnnn2-c2ccccc2)n1-c1ccccc1 showed a B-score of 0.263.
Work on Cc1c(-c2nn(C)c(=O)c3ccccc23)oc2ccc(F)cc2c1=O yielded a B-score of 1.77.
O=C(Nc1c(C(=O)N2CCCCC2)cnn1-c1ccccc1)c1ccco1 was tested, and the B-score was -0.19.
With O=C(CCC(=O)OCC(F)(F)C(F)F)NCc1ccccc1 the B-score was 0.31.
C/C(O)=C\c1nc(=O)c2c(C)cc(C)nc2n1-c1ccccc1 showed a B-score of 0.549.
CC1CCN(Cc2nc3c(c(=O)n(C)c(=O)n3C)n2CCc2ccccc2)CC1 was tested, and the B-score was 0.377.
For COc1ccc(C(=O)N2CCC(C(=O)Nc3cccc(C)c3)CC2)cc1OC, the B-score was -0.521.
CCCc1[nH]nc2c1C(c1ccc(OC)c(Cn3nc(C)c(Br)c3C)c1)C(C#N)=C(N)O2 (stereo not drawn) showed a B-score of 0.961.
CCOC(=O)c1cc2n(c1C)-c1ccccc1C2=O was tested, and the B-score was 4.61 (active).
COCCN(CC(=O)Nc1ccccc1C)S(=O)(=O)c1ccc(S(=O)(=O)N2CCCC2)cc1 showed a B-score of 0.0335.
For CN1CCN(c2nc3c(c(=O)[nH]c(=O)n3C)n2Cc2cccc3ccccc23)CC1, the B-score was -2.28.
With CCC1(C)Cc2c(sc3nc4n(c(=O)c23)CCCS4)CO1 (stereo not drawn) the B-score was 2.42 (active).
c1ccc(Nc2nc(-c3ccncc3)cs2)nc1 was tested, and the B-score was -2.02.
With CCOc1ccc(Cn2c(SCCCCC#N)nc3c2c(=O)n(C)c(=O)n3C)cc1OCC the B-score was 10.1 (active).
With O=C(CN1C2CCC1CC(NC(=O)C1CC1)C2)NCc1ccccc1 (stereo not drawn) the B-score was 0.0586.
In the case of CN1CCN(CC(O)COCc2ccc3c(c2)OCO3)CC1 (stereo not drawn), the B-score was 3.63 (active).
For COc1cccc2c(=O)n(CC(=O)N3CCCCCC3)ccc12, the B-score was 0.116.
Work on COc1ccc(C2=CC(c3cccc(OC)c3)n3nnnc3N2)cc1 (stereo not drawn) yielded a B-score of 1.89.
Fc1cc(F)c2nc(N3CCOCC3)sc2c1 gave a B-score of 0.966.
Molecule COC(=O)COc1ccc2oc(=O)cc(C)c2c1 has a B-score of 0.00198.
With Cc1ccc(S(=O)(=O)C2(S(=O)(=O)c3ccc(C)cc3)CCCC2)cc1 the B-score was 0.0184.
COc1ccc(C(=O)c2oc3ccc(Br)cc3c2NC(C)=O)cc1 gave a B-score of -0.206.
In the case of CCOC(=O)c1cc(C)sc1NC(=O)C1CCC1, the B-score was 7.64 (active).
CC(C)NS(=O)(=O)c1ccc(NC(=O)c2cccnc2)cc1 gave a B-score of 1.41.
c1ccc(-c2[nH]ncc2-c2nc3ccccc3[nH]2)cc1 showed a B-score of 0.738.
CCOC(=O)c1ccn(-c2nc(-c3ccco3)cc(C(F)(F)F)n2)n1 gave a B-score of -0.161.
Cc1ccc(OCCCC(=O)N2CCOCC2)c(C)c1 gave a B-score of -1.03.
For Nc1ccc(S(=O)(=O)NC(=O)c2ccccc2)cc1, the B-score was 31.8 (active).
In the case of CCc1nnc(NC(=O)CSc2nnc(-c3ccncc3)n2Cc2ccccc2)s1, the B-score was -0.0482.
C=CCNC(=O)CCCOc1cccc(C)c1 gave a B-score of 0.267.
In the case of O=C(Nc1nc2cc3c(cc2s1)OCCO3)c1cccc(S(=O)(=O)N2CCOCC2)c1, the B-score was -0.542.
For CCSC(C)CC1C/C(=N/O)c2c(C)noc2C1 (stereo not drawn), the B-score was 3.09.
Cc1ccc(C(c2nnnn2C(C)(C)C)N2CCc3ccccc3C2)cc1 (stereo not drawn) was tested, and the B-score was -2.5 (active).
For CCCCn1nc(C(=O)N2CCc3ccccc32)c2ccccc2c1=O, the B-score was 0.35.
With CC(c1cccnc1)N(CCN(C)C)C(=O)Nc1ccc(Cl)c(Cl)c1 (stereo not drawn) the B-score was -1.22 (active).
COc1cccc(N2CC(C(=O)Nc3c(C)cccc3C)CC2=O)c1 (stereo not drawn) showed a B-score of 0.869.
Molecule CS(=O)(=O)N(CC(=O)N1CCOCC1)c1ccc2c3c(cccc13)CC2 has a B-score of 1.66.
In the case of Cn1c(-c2ccc(C(=O)c3ccccc3)s2)nc2ccccc21, the B-score was -0.58.
O=C(CCN1C(=O)c2ccccc2C1=O)Nc1ccncc1 gave a B-score of 0.176.
CCN1CCN(C(=O)c2ccccc2N(C)S(=O)(=O)c2ccc(C)cc2)CC1 showed a B-score of 0.228.
With CC(=O)c1c(C)c[nH]c1C the B-score was -3.34 (active).
In the case of c1ccc(-c2nnc3n2NC(c2ccc4c(c2)OCO4)S3)cc1 (stereo not drawn), the B-score was 7.49 (active).
Work on O=C(C1CCN(S(=O)(=O)c2cccs2)CC1)N1CCCCCC1 yielded a B-score of -0.0225.
CC(=O)NC(C)c1nc2ccccc2n1Cc1ccccc1F (stereo not drawn) was tested, and the B-score was 0.517.
Work on COc1ccccc1-c1nnc(SCC(=O)Nc2ccccc2)o1 yielded a B-score of -1.39.
In the case of CCOc1ccc(-c2nnn(CC(=O)N3CCN(c4ccc(F)cc4)CC3)n2)cc1OCC, the B-score was -0.401.
COc1ccc(NC(=O)CN(C)S(=O)(=O)c2ccccc2)cc1OC gave a B-score of -0.205.
CC1CCc2c(sc3c2C2=NS(=O)(=O)CCN2C=N3)C1 (stereo not drawn) showed a B-score of 1.19.
COc1ccc(OC)c(C(c2nnnn2C(C)(C)C)N2CCc3ccccc3C2)c1 (stereo not drawn) was tested, and the B-score was -4.02 (active).
For CS(=O)(=O)NCc1ccc(C(=O)NCc2ccccc2)cc1, the B-score was 0.452.
